Compound activity (PubChem BioAssay)
Shown are actives, neighbours in structure and some others; about 5.5% of the full set was active somewhere.
CBFb-RUNX1 inh – qHTS Assay for Compounds Blocking the Interaction Between CBF-beta and RUNX1 for the Treatment of Acute Myeloid Leukemia; AlphaScreen CBFb-His/RUNX1-biotin binding, biochemical; Potency, µM (series often up to 59.8 µM), inactives show at the highest dose activity, negative = inhibition, actives largely listed as inhibitors; 230,000 tested, under 10 active; AID 1477, 2009; also: % of control where 0% means no effect
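His-tagged CBF-beta and biotinylated RUNX1 (30 nM each) were premixed 20 min at room temperature, exposed to compound for 15 min, then given nickel-chelate and streptavidin AlphaScreen beads (50 ng each). After 90 min, AlphaScreen signal was read.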
VP16 counter – VP16 counterscreen qHTS for inhibitors of ROR gamma transcriptional activity; Potency, µM (series often up to 53.6 µM), without a hit: top-dose activity, negative = inhibition, most hits filed as inhibitors; Drosophila S2 Gal4-VP16 UAS-luciferase, luminescence, 20 h; AID 2546, 2010; 310,000 compounds, 3.5% hits;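 also: Gal4-VP16 expression switched on by copper sulfate through the metallothionein promoter; potency is read from the fitted curve at half-maximal effect; % is scaled to controls: 0 for no effect and ±100 for the full control effect; nearly all actives have a fitted effect of over 50% in size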
CtBP-E1A blk – qHTS Assay for Inhibitors of the CtBP/E1A Interaction | CtBP / adenovirus E1A interaction (AlphaScreen) | AlphaScreen GST-E1A/His-CtBP binding, 1536-well; active compounds read low | activity change, % (test concentration not listed) | 340,000 compounds, 0.49% hits | AID 651724, 2012; in the data active = activity change below about -65%; inconclusive = mostly about -30% to -63%; also: % is scaled to controls: 0 for no effect and ±100 for the full control effect
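Protein mix (5X: 125 nM each GST-E1A, His-CtBP) was incubated with pinned compound 2 h at 37 deg C in dark, in 50 mM Tris pH 8.0 buffer with 300 mM NaCl. Glutathione donor and nickel acceptor beads followed; AlphaScreen signal read after 1 h.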
MBNL1-CUG inh – qHTS Assay for Inhibitors of MBNL1-poly(CUG) RNA binding | Muscleblind-like protein 1 (Homo sapiens), Q9NR56 | TR-FRET MBNL1-His/biotin-(CUG)12 binding, 665/545 ratio | Potency, µM (doses to about 57.5 µM), for inactives: at the highest dose activity change, negative = inhibition, most hits filed as inhibitors | 280,000 compounds, 0.036% hits; active = well fitted inhibition curve with a large enough effect in the signal ratio, with a control signal flat, not every such curve was filed as active; inconclusive = small, poorly fitted or top-dose-only effect, or effect the other way, or a change in a side signal; inactive = no such curve, though single readings can be large or run the other way; the % refers to the signal ratio; also: potency is read from the fitted curve at half-maximal effect; % is scaled to controls: 0 for no effect and ±100 for the full control effect
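Inhibition of protein-RNA binding appears as loss of TR-FRET between terbium anti-His antibody on MBNL1-His and streptavidin-XL665 on biotin-(CUG)12. Activity is normalized to buffer-only and uninhibited-complex controls.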
RORg inh – qHTS for inhibitors of ROR gamma transcriptional activity; Nuclear receptor ROR-gamma (Mus musculus), P51450; Drosophila S2 Gal4-RORgamma UAS-luciferase reporter, 20 h; Potency, µM (doses to about 53.6 µM), for inactives: at the top dose activity change, negative = inhibition, hits mostly inhibitors; 310,000 compounds, 5.4% hits; AID 2551, 2010; also: potency is read from the fitted curve at half-maximal effect; % is scaled to controls: 0 for no effect and ±100 for the full control effect; nearly all actives have a fitted effect of over 60% in size
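Schneider cells (Drosophila), stable Gal4 DBD–ROR gamma + UAS-luc; 1 hr cmpd preincubation; Cu2+ induction 700 uM final; 20 hr ambient; luminescence.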
Six1-Eya2 inh – qHTS Assay for Inhibitors of the Six1/Eya2 Interaction; Homeobox protein SIX1 (Homo sapiens) + Protein phosphatase EYA2 (Homo sapiens), …; AlphaScreen GST-Six1/His-Eya2 binding, biochemical; active compounds read low; activity change, % (test concentration not listed); 360,000 compounds, 0.56% hits; in the data active = activity change below about -65%; inconclusive = mostly about -30% to -63%; also: % is scaled to controls: 0 for no effect and ±100 for the full control effect
Target sequence (O00167 whole entry, looked up): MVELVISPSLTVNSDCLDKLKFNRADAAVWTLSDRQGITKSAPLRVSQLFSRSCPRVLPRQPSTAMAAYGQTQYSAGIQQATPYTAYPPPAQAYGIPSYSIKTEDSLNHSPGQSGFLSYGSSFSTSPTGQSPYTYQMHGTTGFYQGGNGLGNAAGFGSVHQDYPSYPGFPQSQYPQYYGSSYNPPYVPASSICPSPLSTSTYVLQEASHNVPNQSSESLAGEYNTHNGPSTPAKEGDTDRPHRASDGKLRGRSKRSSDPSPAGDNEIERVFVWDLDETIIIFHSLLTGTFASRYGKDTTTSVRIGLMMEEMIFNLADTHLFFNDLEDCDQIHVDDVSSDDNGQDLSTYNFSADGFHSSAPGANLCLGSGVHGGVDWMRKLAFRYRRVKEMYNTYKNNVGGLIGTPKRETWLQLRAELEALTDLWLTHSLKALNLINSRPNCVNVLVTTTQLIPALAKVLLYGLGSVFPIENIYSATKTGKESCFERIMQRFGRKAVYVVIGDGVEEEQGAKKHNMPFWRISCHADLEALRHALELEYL
Target sequence (Q15475 whole entry, looked up): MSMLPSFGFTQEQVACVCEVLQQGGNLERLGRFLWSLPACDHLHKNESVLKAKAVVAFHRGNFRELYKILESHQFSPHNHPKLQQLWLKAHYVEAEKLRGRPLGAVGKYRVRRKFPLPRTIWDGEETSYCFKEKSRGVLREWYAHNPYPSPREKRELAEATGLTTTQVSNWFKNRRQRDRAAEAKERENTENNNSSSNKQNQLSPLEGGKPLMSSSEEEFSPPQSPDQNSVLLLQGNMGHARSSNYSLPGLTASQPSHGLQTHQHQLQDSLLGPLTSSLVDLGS
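AlphaScreen luminescence read after one hour at 37 °C in darkness. Pin-transferred compounds met GST-Six1 and His-Eya2 protein (5X stock 250 nM/500 nM) plus glutathione donor and Ni-chelate acceptor beads (5X, 50 ug/mL).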
Active calls of the source: *; ! = a repeat was not active; [ ] = dose if it differs, or a comment. Unless noted, calls follow the shape of the dose curve; as a rule, active = well fitted curve in the direction sought with a large enough effect; inconclusive = small, poorly fitted or top-dose-only effect, or another doubt; inactive = no such curve, though single readings can be large; an effect the other way counts as inactive or inconclusive.

CC(=O)Nc1ccc(NC(=O)CCC(=O)OCC(=O)c2ccc(F)cc2)cc1 was read as VP16 counter -4.3%, MBNL1-CUG inh 5.3%, RORg inh -16.3% and Six1-Eya2 inh -18.7.
For CCOc1ccc(NC(=O)CCCN2C(=S)NC(C)(C)CC2C)cc1 (centres undefined) the results were CBFb-RUNX1 inh -6.0%, VP16 counter inconclusive, CtBP-E1A blk -2.4, RORg inh inconclusive and Six1-Eya2 inh -16.5.
O=C(CCN1CCC(c2ccccc2)C1)c1ccc2c(c1)OCCO2 (centres undefined) was read as CBFb-RUNX1 inh -7.4%, VP16 counter 7.08µM*!, CtBP-E1A blk -12.5, MBNL1-CUG inh -8.9%, RORg inh 7.08µM*! and Six1-Eya2 inh -1.4.
COc1ccc(C(=O)NC(=S)Nc2ccc(N3CCOCC3)cc2)cc1Cl was read as VP16 counter 7.94µM*, CtBP-E1A blk inconclusive, MBNL1-CUG inh -8.3%, RORg inh 4.47µM* and Six1-Eya2 inh -29.3.
For O=C(NCc1cccs1)c1nc2c(nnn2Cc2ccccc2Cl)c(=O)[nH]1 the results were CBFb-RUNX1 inh -12.9%, VP16 counter 2.82µM*, CtBP-E1A blk -24.0, MBNL1-CUG inh 0.8%, RORg inh 10µM* and Six1-Eya2 inh -15.0.
`c1ccc(-c2cn3c4c(sc3n2)CCCC4)cc1` gave CBFb-RUNX1 inh -4.4%, VP16 counter 6.31µM*, CtBP-E1A blk -13.5, MBNL1-CUG inh 1.2%, RORg inh 3.55µM* and Six1-Eya2 inh -15.4.
For CCCn1c(C)nc2c(NC3CCCCC3)nc(C)nc21 the results were CBFb-RUNX1 inh -5.1%, VP16 counter 9.0% and RORg inh 15.8µM*.
`COC(=O)c1ccccc1NC(=S)NC(NC(=O)c1ccccc1[N+](=O)[O-])C(Cl)(Cl)Cl` (centres undefined) gave CBFb-RUNX1 inh -15.5%, VP16 counter inconclusive, CtBP-E1A blk -1.8, MBNL1-CUG inh inconclusive, RORg inh 12.6µM* and Six1-Eya2 inh -1.4.
O=C(Cc1ccsc1)Nc1ccc2c(c1)OCO2 was read as Six1-Eya2 inh 1.7.
COc1ccc(CCC(=O)Nc2ccc(S(=O)(=O)N3CCOCC3)cc2)cc1OC was read as CtBP-E1A blk 0.0 and Six1-Eya2 inh 13.9.
`Cc1cccc(-n2ccnc2SCC(=O)Nc2cccc(S(=O)(=O)NC3=NCCC3)c2)c1C` gave CtBP-E1A blk -3.3 and Six1-Eya2 inh -9.0.
Screening COc1ccccc1CN1CC2(CCN(S(C)(=O)=O)CC2)C1 returned VP16 counter 0.3% and RORg inh -9.1%.
C=CCOc1c(Cl)cc(CNc2nccs2)cc1OC was read as CBFb-RUNX1 inh -2.4%, VP16 counter inconclusive, CtBP-E1A blk 4.1, MBNL1-CUG inh -3.7%, RORg inh 5.62µM* and Six1-Eya2 inh 1.8.
Screening Cc1ccc(S(=O)(=O)N(C)c2nc3ccccc3[nH]c2=S)cc1 returned CBFb-RUNX1 inh -15.2%, VP16 counter -10.4%, CtBP-E1A blk 11.6, MBNL1-CUG inh 11.7%, RORg inh 4.47µM* and Six1-Eya2 inh -0.5.
Screening O=C(NNc1nc2c(F)cccc2s1)c1ccccc1 returned CBFb-RUNX1 inh -0.5%, VP16 counter inconclusive, CtBP-E1A blk 8.7, MBNL1-CUG inh 0.6%, RORg inh inconclusive and Six1-Eya2 inh -4.2.
S=c1[nH]nc(COc2ccccc2)n1Cc1ccccc1 was read as CBFb-RUNX1 inh -10.3%, VP16 counter 6.31µM*, CtBP-E1A blk 0.0, MBNL1-CUG inh -8.2%, RORg inh 1.58µM* and Six1-Eya2 inh 7.1.
Screening C/C(Cn1nnc([N+](=O)[O-])n1)=N\NC(=O)c1ccc(O)cc1 returned CBFb-RUNX1 inh 7.7%, VP16 counter 7.94µM*, MBNL1-CUG inh inconclusive, RORg inh 2.82µM* and Six1-Eya2 inh 6.4.
Screening CC(=O)c1nc(N2C(=O)CC(Cc3cccc(C)c3)C2=O)sc1C (centres undefined) returned CBFb-RUNX1 inh 4.1%, VP16 counter -9.1%, CtBP-E1A blk 1.6, MBNL1-CUG inh -14.7%, RORg inh 30.3% and Six1-Eya2 inh 5.3.
For O=C(/C=C/Nc1ccccc1F)c1ccc(Br)cc1 the results were CBFb-RUNX1 inh -5.6%, VP16 counter inconclusive, CtBP-E1A blk -6.1, RORg inh 10µM* and Six1-Eya2 inh 12.7.
For CCc1nnc(NC(=O)CSc2ncc(-c3ccccc3)[nH]2)s1 the results were CBFb-RUNX1 inh 3.5%, VP16 counter inconclusive, CtBP-E1A blk -3.0, MBNL1-CUG inh -4.0%, RORg inh 6.31µM* and Six1-Eya2 inh -0.5.
`O=C1CN(C(=S)NC(=O)c2ccc(-c3ccccc3)cc2)CCN1` gave CBFb-RUNX1 inh -1.3%, VP16 counter 10µM*, CtBP-E1A blk 1.4, MBNL1-CUG inh 1.4%, RORg inh 1.78µM* and Six1-Eya2 inh -0.1.
`CC(C)N(C(C)C)S(=O)(=O)c1ccc(NN)nc1` gave CBFb-RUNX1 inh 6.0%, VP16 counter inconclusive, CtBP-E1A blk 0.1, MBNL1-CUG inh -7.1%, RORg inh 14.1µM* and Six1-Eya2 inh -3.9.
`CCCNC(=O)c1ccc(-c2nc3ccccc3s2)s1` gave CBFb-RUNX1 inh -1.8%, VP16 counter inconclusive, CtBP-E1A blk -3.7, MBNL1-CUG inh inconclusive, RORg inh 11.2µM* and Six1-Eya2 inh -9.6.
Cc1ccccc1C(=O)Nc1ccnn1C1CCN(C(C)Cc2ccccc2F)CC1 (centres undefined) was read as VP16 counter 2.5%, CtBP-E1A blk 1.2, MBNL1-CUG inh -3.3%, RORg inh -0.3% and Six1-Eya2 inh -12.8.
Screening CCc1ccccc1NC(=S)N=Nc1c(O)n(C)c2ccc(S(=O)(=O)N3CCOCC3)cc12 returned CBFb-RUNX1 inh -0.7%, VP16 counter 4.47µM*, CtBP-E1A blk -12.7, MBNL1-CUG inh 4.4%, RORg inh 1.12µM* and Six1-Eya2 inh -16.6.
`Cc1nn(-c2ccccc2)c(Cl)c1/C=N/Nc1nc2ccccc2[nH]1` gave CBFb-RUNX1 inh 0.7%, VP16 counter inconclusive, CtBP-E1A blk 0.2, MBNL1-CUG inh -3.4%, RORg inh inconclusive and Six1-Eya2 inh 2.0.
`COc1cc2ccnc(C=NO)c2cc1OC` gave CtBP-E1A blk -27.8 and Six1-Eya2 inh -85.9*.
